Compound activity from PubChem BioAssay.
Most compounds without a hit are left out; they make up all but 1.2% or so of the library.
TrxR1 inh-1 – blocks rat thioredoxin reductase 1; Potency, µM (series often up to 114 µM), inactives show at the top dose activity change, negative = inhibition, most hits filed as inhibitors; recombinant rTrxR1, NADPH fluorescence consumption, selenite substrate; O89049; 390,000 tested, 1% active; also: potency is read from the fitted curve at half-maximal effect; % is scaled to controls: 0 for no effect and ±100 for the full control effect; nearly all actives have a fitted effect of over 65% in size
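Rat TrxR1 (90 nM in the dispensed reagent) was pre-reduced with 400 uM NADPH for 5 min at room temperature, then incubated with compound for 15 min. After 400 uM selenite was added, NADPH fluorescence (Ex 340/Em 450 nm) was followed for 8 min.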
GALK inhibitor – blocks human galactokinase activity; P51570; Purified GALK, Kinase-Glo residual ATP luminescence; Potency, µM (highest dose often 57.5 µM), without a hit: top-dose activity change, negative = inhibition, usual class: inhibitors; 270,000 tested, 0.007% active; also: potency is read from the fitted curve at half-maximal effect; % is scaled to controls: 0 for no effect and ±100 for the full control effect
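Luminescence from leftover ATP (Ultra-Glo luciferase/luciferin) served as read-out after a 1 h room-temperature reaction of 5 nM GALK with 35 uM ATP and 100 uM galactose.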
PI4K2A inh – inhibitors of human PI4K2A. Q9BTU6. purified PI4K2A, ADP-Glo luminescence, 1 h; stronger effect = lower value. activity change, negative = inhibition, % at 76.9 µM. 420,000 tested, 0.13% active. AID 1346378; in the data active = activity change below about -50%; inconclusive = mostly about -30% to -49%;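 also: -100% = wells without enzyme as full effect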
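In this quantitative HTS, ADP production by PI4K2A was quantified luminescently after 1 h at ambient temperature; 100 microM adenosine served as plate-quality control.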
PKM2 activator – PKM2 (human) enzyme activation; AID 1631; 260,000 tested, 0.34% active; Potency, µM (top dose mostly 57.5 µM), without a hit: at the top dose activation, hits mostly activators; P14618; purified PKM2, Kinase-Glo ATP luminescence, activation; response scale: 0% is enzyme alone, no compound; also: potency is read from the fitted curve at half-maximal effect; % is scaled to controls: 0 for no effect and ±100 for the full control effect; nearly all actives have a fitted effect of over 55% in size
Target sequence (P14618 whole entry, looked up): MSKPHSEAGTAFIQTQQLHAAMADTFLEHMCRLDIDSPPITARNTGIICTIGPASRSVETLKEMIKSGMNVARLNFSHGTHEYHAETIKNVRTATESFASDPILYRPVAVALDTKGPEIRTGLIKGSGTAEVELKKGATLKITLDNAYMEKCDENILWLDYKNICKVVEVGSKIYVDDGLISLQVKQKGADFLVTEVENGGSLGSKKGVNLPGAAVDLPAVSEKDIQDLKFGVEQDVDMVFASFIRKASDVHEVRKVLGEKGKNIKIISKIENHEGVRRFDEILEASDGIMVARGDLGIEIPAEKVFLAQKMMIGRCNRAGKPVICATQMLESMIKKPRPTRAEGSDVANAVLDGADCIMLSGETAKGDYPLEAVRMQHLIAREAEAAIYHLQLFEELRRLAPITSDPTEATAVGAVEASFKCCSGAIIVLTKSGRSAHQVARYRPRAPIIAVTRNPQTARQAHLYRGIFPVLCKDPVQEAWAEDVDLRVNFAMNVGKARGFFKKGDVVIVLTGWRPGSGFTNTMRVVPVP
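ATP formation by purified human PK-M2, quantified via coupled luciferase luminescence after 1 h at room temperature with 0.1 mM ADP and 0.5 mM PEP final.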
TrxR1 substrate – rat thioredoxin reductase 1 substrate activity | 390,000 tested, 0.01% active | Potency, µM (series often up to 114 µM), inactives show top-dose activity change, negative = substrate turnover | purified TrxR1 substrate turnover, NADPH consumption readout | O89049; also: potency is read from the fitted curve at half-maximal effect; % is scaled to controls: 0 for no effect and ±100 for the full control effect; nearly all actives have a fitted effect of over 50% in size
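Rat TrxR1, dispensed at 90 nM, was prereduced with 400 uM NADPH (final) for 5 min at ~22 deg C, then incubated with compound 15 min before 400 uM selenite. A first-read NADPH fluorescence drop versus no-compound background flagged substrates.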
HeLa tox – reduces HeLa cell viability in PKM2 activator counter-screen; shares compounds with PKM2 activator; HeLa viability, CellTiter-Glo ATP luminescence, 24 h; activity change, negative = cytotoxicity, % at 57.5 µM; 230 tested, under 10 active; AID 1898; also: % of control where 0% means no effect
GR counterassay – counter-screen for TrxR1 inhibitors: human glutathione reductase inhibition; shares compounds with TrxR1 inh-1; purified GR, DTNB reduction absorbance 405 nm kinetic; activity change, negative = inhibition, % at 57.1 µM; 55 tested, under 10 active; AID 652020
TrxR1 inh-2 – validation of rat thioredoxin reductase 1 inhibitors; shares compounds with TrxR1 inh-1; recombinant TrxR1, NADPH fluorescence consumption, selenite substrate; Potency, µM, usual class: inhibitors; 55 tested, 50% active; AID 652023
TrxR1 insulin MOA – inhibits TrxR1-driven insulin reduction. TrxR1 Trx-coupled insulin reduction, NADPH absorbance 340 nm. Potency, µM. 55 tested, 20% active. AID 652037. shares compounds with TrxR1 inh-1;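 active = compounds with a measured potency under 100 micromolar; inconclusive = filed, but no rule given; inactive = potency at or above that, or unmeasurable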
TrxR1 inh-3 – rat thioredoxin reductase 1 inhibition, DTNB assay; shares compounds with TrxR1 inh-1; purified TrxR1, DTNB reduction, A412; 55 tested, 90% active; Potency, µM;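 active = a half-inhibiting concentration could be measured and was below 100 µM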
Numbers without * were called inactive; i = inactive; ? = inconclusive; . = not tested or not shown; [ ] = another dose, or the depositor's remark. Unless noted, calls follow the shape of the dose curve; as a rule, active = well fitted curve in the direction sought with a large enough effect; inconclusive = small, poorly fitted or top-dose-only effect, or another doubt; inactive = no such curve, though single readings can be large; an effect the other way counts as inactive or inconclusive.

SMILES | TrxR1 inh-1 | GALK inhibitor | PI4K2A inh | PKM2 activator | TrxR1 substrate | HeLa tox | others
N#CC(C#N)=C1c2cc(S(N)(=O)=O)ccc2-c2ccc(S(N)(=O)=O)cc21 | 10µM* | -2.7% | -5.9 | 0.708µM* | 9.2% | -0.2
Cc1ccc(-n2ncc3c(NCCC4=CCCCC4)ncnc32)cc1C | 24.7%[57.1 µM] | . | -1.9 | . | 0.5%[57.1 µM] | .
Cc1cc2c(s1)c1cnn(Cc3ccc(C(F)(F)F)cc3F)c(=O)c1n2C | . | . | . | . | . | 17.5
Cc1ccc(NC(=O)Cn2c(=O)c(C(F)(F)F)nc3ccccc32)c(C)c1 | -4.3%[57.1 µM] | . | -0.1 | . | -3.7%[57.1 µM] | .
O=C(CSc1ccc2ccccc2c1)NCCc1ccc(O)c(O)c1 | ? | 0.9% | 5.1 | 2.82µM* | 11.6%[57.1 µM] | 10.3
COc1cc(/C=C2/C(=O)NN(c3cccc(F)c3)C2=O)ccc1OC(=O)c1ccco1 | 28.2µM* | -7.1% | -3.3 | ? | -9.1% | . | GR counterassay=-0.1;TrxR1 inh-2=?;TrxR1 insulin MOA=i;TrxR1 inh-3=6.81µM*
Cc1ccc(C(=O)CC(=O)c2ccccc2C)c(O)c1 | -19.2% | . | -19.1 | . | 13.5%[57.1 µM] | .
C=CC[C@@H]1NN2C(=O)[C@@H](CCCC)[C@@H]3c4ccccc4C=NN3[C@@H]2c2ccccc21 | . | . | 0.1 | . | . | .
COc1cc(NC(=O)CSc2nnc3c(n2)[nH]c2ccc(S(=O)(=O)NC(C)C)cc23)cc(OC)c1OC | -2.9% | -0.3% | 0.5 | 0.794µM* | -1.6% | -17.5
Cc1ccc(NS(=O)(=O)c2ccc3oc(=O)ccc3c2)cc1Cl | 12.2% | -1.0% | -6.3 | 1µM* | -4.4% | -3.6
CN(C)S(=O)(=O)c1cccc(C(=O)N/N=C\c2ccnc3ccccc23)c1 | . | . | -6.9 | . | . | .
Cc1ccc2[nH]c(=O)c(CN(CCCN3CCOCC3)Cc3nnnn3C3CCCC3)cc2c1 | 20µM* | 8.1% | 11.6 | 2.4% | 8.7% | . | GR counterassay=?;TrxR1 inh-2=?;TrxR1 insulin MOA=3µM*;TrxR1 inh-3=5.35µM*
Cc1cc2c(s1)c1cnn(Cc3ccc(Cl)cc3)c(=O)c1n2C | . | . | . | . | . | -16.7
CCOC(=O)c1ccc(NS(=O)(=O)c2c(C)nc3sccn3c2=O)cc1 | 0.4% | . | 6.4 | -5.5% | -4.8% | .
OC[C@H]1O[C@@H](OCCc2ccc(O)cc2)[C@H](O)[C@@H](O)[C@H]1O | . | . | -0.7 | . | . | .
COc1ccc(C)cc1NC(=O)Cn1c(=O)n(Cc2nc(C)no2)c(=O)c2ccccc21 | 19.2% | . | -6.6 | . | 1.1% | .
CC(C)Cc1ccc(CN2CCCC(NC(=O)CCN3CCCCC3=O)C2)cc1 (stereo unspecified) | 4.1% | -0.4% | 6.4 | . | 1.3% | .
Cc1cc2c(s1)c1cnn(Cc3ccc(-c4ccccc4)cc3)c(=O)c1n2C | . | . | . | . | . | -0.9
CCOC(=O)c1c(-c2ccccc2)csc1NC(=O)CSc1ccccc1 | -0.9% | . | 5.9 | -17.4% | -2.5% | .
O=c1[nH]c(Cn2nnc(-c3ccccc3)n2)nc2scc(-c3ccccc3)c12 | 5.3%[57.1 µM] | -0.3% | -1.5 | 14.1µM* | 8.2%[57.1 µM] | -20.2
CCn1c2cc(C)sc2c2cnn(Cc3ccccc3F)c(=O)c21 | . | . | . | . | . | -21.6
COc1ccc(C(=O)/C=C/C(=O)N(CC(=O)NC2CCCCC2)Cc2ccccc2)c(O)c1 | 3.16µM* | 4.3% | 1.3 | 3.55µM* | 7.5% | ?
Cn1c2cc(Br)sc2c2cnn(Cc3c(F)cccc3Cl)c(=O)c21 | 7.2% | . | 0.5 | . | -3.0% | .
COc1ccc(Br)cc1S(=O)(=O)Nc1ncccc1C | 33.2% | 6.5% | 4.4 | 6.31µM* | 13.0% | -0.1
COc1ccc(NC(=O)Cn2c(SCc3ccc(F)cc3)nc3cccnc32)c(OC)c1 | 18.5% | . | -6.6 | . | 1.0% | .
SMILES | TrxR1 inh-1 | GALK inhibitor | PI4K2A inh | PKM2 activator | TrxR1 substrate | HeLa tox | others
Cc1nc2ccn(Cc3ccco3)c(=O)c2cc1C(=O)NCc1ccc(Cl)cc1 | 6.6%[57.1 µM] | . | -22.4 | . | 7.3%[57.1 µM] | .
CS(=O)(=O)c1ccc(CNC(=O)[C@H]2C[C@@H]2[C@H](NP(=O)(c2ccccc2)c2ccccc2)c2ccccc2)cc1 | . | . | . | 0.5% | . | .
COc1cc(OC)cc(-c2nc3n(n2)C(c2ccccc2)C(C(N)=O)=C(C)N3)c1 (stereo unspecified) | -3.0% | . | 2.0 | . | 0.5% | .
O=S(=O)(NC1CCN(S(=O)(=O)c2ccc3c(c2)OCCO3)C1)c1c(F)cccc1F (stereo unspecified) | 30.5% | . | -3.5 | . | 11.2% | 1.5
O=[N+]([O-])c1ccc(/C=C/c2cc(Cl)nc3ccccc23)cc1 | 22.7% | . | . | . | 0.8% | .
Cc1ccc(CCC(=O)Nc2nccs2)o1 | -21.1% | 4.0% | 0.5 | 20µM* | 12.7% | 4.2
Cc1ccc(-c2nc3ccccn3c2Nc2ccccc2)o1 | 57.6% | 0.1% | 3.4 | 2.24µM* | 34.4%[57.1 µM] | -4.8
Cc1c(C(=O)N2CCCC2)sc(NC(=O)c2cccc(Cl)c2)c1C#N | 10.3% | -11.9% | 4.0 | 5.0% | -1.9% | .
Cc1ccc(NC(=O)CN2C(=O)COc3ccc(S(=O)(=O)NC4CCCC4)cc32)cc1Cl | 29.7% | . | 5.6 | . | -2.2% | .
CC(C)(C)c1cc(CN2CCN(CCO)CC2)cc(C(C)(C)C)c1O | 7.94µM* | -0.6% | 15.2 | -5.2% | 5.1%[57.1 µM] | . | GR counterassay=0.2;TrxR1 inh-2=?;TrxR1 insulin MOA=i;TrxR1 inh-3=1.27µM*
NS(=O)(=O)c1ccc2c(c1)oc(=O)c1cc(S(N)(=O)=O)ccc12 | 2.0% | 3.6% | -0.7 | 0.355µM* | 1.0% | -18.9
O=S(=O)(NC1CCC(NS(=O)(=O)c2c(F)cccc2F)CC1)c1ccc2c(c1)OCCO2 (stereo unspecified) | 4.3%[57.1 µM] | . | -2.0 | . | 2.9%[57.1 µM] | -12.4
Cc1cc2c(s1)c1cnn(Cc3cccc(F)c3F)c(=O)c1n2C | . | . | . | . | . | -7.5
